Assay results as given in PubChem BioAssay AID1159580 (chemical genetic matrix, 2015).
Where “and” joins values, the source holds several entries; their conditions need not be identical. Identical values can stand only once. Out of some 5,500 compounds screened, about 2,000 (36%) were called active. Not shown: some 18% with an inconclusive outcome. No stated cut-off is given here; in the data, active means normalized growth mostly below about 0.91 (no sharp cut-off); inconclusive means no clear call, values can overlap the other calls; inactive means mostly above about 0.92. The list shows a part of the results.

Assay: chemical genetic growth profiling, strain panel (AID 1159580);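 further: tested at 20 µM; growth read once vehicle control cultures reached saturation at 30 °C; 1 = growth at the plate median or of vehicle wells; lower values mean less growth of the strain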
Conditions: S. cerevisiae deletion strains, growth OD

Measured: normalized growth

COc1cc2cc[n+]3cc4c(OC)c(OC)ccc4cc3c2cc1OC
inactive: locus YAL013W, strain DEP1, active compounds read low 0.996 | locus YAL021C, strain ccr4, active compounds read low 0.99 | locus YAL026C, strain drs2, active compounds read low 0.97 | locus YAL030W, strain snc1, active compounds read low 0.965 | locus YBL061C, strain skt5, active compounds read low 0.971 | locus YBR009C, strain hhf1, active compounds read low 0.984 | locus YBR021W, strain FUR4, active compounds read low 1.03 | locus YBR023C, strain chs3, active compounds read low 0.977 | locus YBR171W, strain sec66, active compounds read low 0.975 | locus YBR229C, strain ROT2, active compounds read low 0.99 | locus YBR231C, strain swc5, active compounds read low 0.983 | locus YBR279W, strain paf1, active compounds read low 0.982 | locus YCL011C, strain gbp2, active compounds read low 0.963 | locus YCL016C, strain dcc1, active compounds read low 0.976 | locus YCL029C, strain bik1, active compounds read low 0.983 | locus YCL061C, strain MRC1, active compounds read low 0.987 | locus YCL069W, strain vba3, active compounds read low 0.981 | locus YCR088W, strain abp1, active compounds read low 0.982 | locus YDL005C, strain med2, active compounds read low 0.957 | locus YDL035C, strain GPR1, active compounds read low 0.975 | locus YDL040C, strain nat1, active compounds read low 0.985 | locus YDL074C, strain BRE1, active compounds read low 0.977 | locus YDL101C, strain DUN1, active compounds read low 0.98 | locus YDL134C, strain PPH21, active compounds read low 0.985 | locus YDL192W, strain arf1, active compounds read low 0.986 | locus YDR001C, strain nth1, active compounds read low 0.964 | locus YDR069C, strain doa4, active compounds read low 0.981 | locus YDR101C, strain arx1, active compounds read low 0.978 | locus YDR137W, strain rgp1, active compounds read low 0.977 | locus YDR150W, strain NUM1, active compounds read low 0.954 | locus YDR159W, strain sac3, active compounds read low 0.982 | locus YDR162C, strain NBP2, active compounds read low 0.99 | locus YDR195W, strain ref2 0.949 | locus YDR297W, strain sur2, active compounds read low 0.979 | locus YDR318W, strain mcm21, active compounds read low 0.969 | locus YDR334W, strain swr1, active compounds read low 0.944 | locus YDR335W, strain msn5, active compounds read low 0.98 | locus YDR388W, active compounds read low 0.989 | locus YDR392W, strain spt3, active compounds read low 0.927 | locus YDR502C, strain sam2, active compounds read low 0.98 | locus YEL003W, strain gim4, active compounds read low 0.974 | locus YEL037C, strain rad23, active compounds read low 0.967 | locus YEL061C, strain CIN8 (second series), active compounds read low 0.976 | locus YEL061C, strain CIN8, active compounds read low 0.996 | locus YER015W, strain faa2, active compounds read low 0.971 | locus YER016W, strain bim1, active compounds read low 0.974 | locus YER110C, active compounds read low 0.962 | locus YER111C, strain swi4, active compounds read low 0.972 | locus YER155C, strain BEM2 (second series), active compounds read low 0.976 | locus YER155C, strain BEM2, active compounds read low 1.01 | locus YER167W, strain BCK2, active compounds read low 0.978 | locus YFR010W, strain ubp6, active compounds read low 0.952 | locus YGL078C, strain dbp3, active compounds read low 0.979 | locus YGL086W, strain mad1, active compounds read low 0.975 | locus YGL167C, strain pmr1, active compounds read low 0.973 | locus YGL173C, strain kem1, active compounds read low 0.954 | locus YGL227W, strain vid30, active compounds read low 0.973 | locus YGL240W, strain doc1, active compounds read low 0.987 | locus YGL248W, strain PDE1, active compounds read low 0.99 | locus YGL253W, strain hxk2, active compounds read low 0.974 | locus YGR078C, strain PAC10, active compounds read low 0.986 | locus YGR135W, strain pre9, active compounds read low 1 | locus YGR229C, strain SMI1, active compounds read low 1.01 | locus YGR252W, strain gcn5, active compounds read low 0.93 | locus YHR013C, strain ard1, active compounds read low 0.945 | locus YHR027C, strain rpn1, active compounds read low 0.967 | locus YHR030C, strain SLT2, active compounds read low 0.982 and 1.02 | locus YHR079C, strain IRE1 (second series), active compounds read low 0.977 | locus YHR079C, strain IRE1, active compounds read low 1.04 | locus YHR094C, strain hxt1, active compounds read low 0.969 | locus YHR129C, strain ARP1, active compounds read low 0.945 | locus YHR142W, strain chs7, active compounds read low 0.932 | locus YHR200W, strain rpn10, active compounds read low 0.965 | locus YIL066C, strain RNR3, active compounds read low 0.974 | locus YIL073C, strain SPO22, active compounds read low 0.875 | locus YIL125W, strain kgd1, active compounds read low 0.965 | locus YIR030C, strain dcg1, active compounds read low 0.98 | locus YJL092W, strain hpr5, active compounds read low 0.978 | locus YJL095W, strain BCK1 (second series), active compounds read low 0.993 | locus YJL095W, strain BCK1, active compounds read low 0.994 and 0.984 | locus YJL115W, strain asf1, active compounds read low 0.936 | locus YJL129C, strain trk1, active compounds read low 0.94 | locus YJL134W, strain LCB3, active compounds read low 0.973 | locus YJL154C, strain vps35, active compounds read low 0.967 | locus YJL164C, strain tpk1, active compounds read low 1 | locus YJL166W, strain qcr8, active compounds read low 0.984 | locus YJL168C, strain set2, active compounds read low 0.98 | locus YJL187C, strain SWE1 (second series), active compounds read low 0.976 | locus YJL187C, strain SWE1, active compounds read low 0.988 | locus YJR043C, strain POL32, active compounds read low 0.96 | locus YJR066W, strain TOR1, active compounds read low 0.976
